Some test systems named below: DU-145 prostate; MALME-3M melanoma; MDA-MB-231 breast; RXF 393 renal; SF-268 CNS; SF-295 CNS; SF-539 CNS; UACC-257 melanoma; M14 melanoma.
Test in all cases: NCI-60 one-dose screen, 48 h (100 = growth as untreated, 0 = no growth, -100 = all killed)
Holding throughout (details): 10 µM unless noted

About 83,000 compounds went through this panel and 20% of them were active in at least one assay; those are over-represented in the sample as a whole.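 Method: cells in 96-well plates; compound added at one concentration; 48 h incubation; percent growth measured; values under 10 scored active.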 A number with no mark means an inactive call. The source made the active and inactive calls.

In the case of `COc1ccc(-c2cnc3c(-c4cccc5ncccc45)cnn3c2)cc1`, the growth was 58.1% in the assay on DU-145 prostate; 15% in the assay on MALME-3M melanoma; -1.88% (active) with MDA-MB-231 breast; 26.7% in the assay with RXF 393 renal; 19% with SF-268 CNS; 32.2% with SF-295 CNS. Moreover, the growth in the assay with SF-539 CNS is 30.8%; in the assay with UACC-257 melanoma, 51.3%; in the assay on M14 melanoma, 76.8%.

As to `N#CC1=C(N)Oc2c(cnn2-c2ccc([N+](=O)[O-])cc2[N+](=O)[O-])C1c1ccccc1` (configuration not stated), the growth is 114% in the assay on DU-145 prostate; 99.8% with MALME-3M melanoma; 105% with MDA-MB-231 breast; 110% in the assay on RXF 393 renal; 102% in the assay on SF-268 CNS; 93.3% in the assay on SF-295 CNS. Besides, the growth is 98.2% in the assay on SF-539 CNS, 94.1% in the assay with UACC-257 melanoma and 95.3% with M14 melanoma.

Consider `O=C(/C=C/c1c(-c2ccc(Cl)cc2)nn(-c2ccccc2)c1C(F)(F)F)c1ccc(Cl)cc1`, for which the growth in the assay with DU-145 prostate is 108%; with MALME-3M melanoma, 104%; in the assay on MDA-MB-231 breast it was 79.5%; with RXF 393 renal, 88.4%; with SF-268 CNS it was 105%; with SF-295 CNS, 96.5%. Further, the growth with SF-539 CNS is 102%; with UACC-257 melanoma, 104%; in the assay on M14 melanoma, 90.5%.

Regarding `C=C1C(=O)O[C@H]2[C@H]1CC/C(CNC(=O)c1cccc3ccccc13)=C\CC[C@@]1(C)O[C@@H]21`, the growth with DU-145 prostate is 33.8%; in the assay with MALME-3M melanoma, 36.2%; in the assay with MDA-MB-231 breast, 34.1%; with RXF 393 renal, 27.5%; in the assay with SF-268 CNS, 63.1%; in the assay on SF-295 CNS, 85.9%. Moreover, the growth with SF-539 CNS was 59.7%; in the assay on UACC-257 melanoma, 66.2%; in the assay on M14 melanoma, 38.2%.

On to `CC(=O)[C@@H]1CC[C@]2(CO)CC[C@]3(C)[C@H](CC[C@@H]4[C@@]5(C)CCCNC(C)(C)[C@@H]5CC[C@]43C)[C@@H]12`, for which the growth was 101% in the assay with DU-145 prostate; 92.9% in the assay on MALME-3M melanoma; 107% in the assay on MDA-MB-231 breast; 104% in the assay on RXF 393 renal; 91.2% in the assay on SF-268 CNS; 105% with SF-295 CNS. Further, the growth is 105% with SF-539 CNS, 123% with UACC-257 melanoma and 93.6% in the assay with M14 melanoma.

For the compound `O=Cc1ccc(-c2cn3ccnc3c(-c3ccc4ncn(Cc5ccccc5)c4c3)n2)cc1`, the growth in the assay with DU-145 prostate was 75.7%; in the assay on MALME-3M melanoma it was 113%; in the assay on MDA-MB-231 breast, 40.8%; in the assay on RXF 393 renal it was 75%; in the assay on SF-268 CNS it was 72.9%; in the assay on SF-295 CNS, 76.9%. For the same compound, the growth in the assay with SF-539 CNS was 68.5%; in the assay with UACC-257 melanoma, 122%; in the assay on M14 melanoma, 77%.

With `Cn1cc(-c2nc(-c3c[nH]c4c(Cl)nccc34)cs2)c2cc(Br)ccc21`, the growth was 80.3% in the assay with DU-145 prostate; 118% in the assay with MALME-3M melanoma; 96.9% in the assay on MDA-MB-231 breast; 95.9% in the assay with RXF 393 renal; 105% with SF-268 CNS; 91.4% in the assay on SF-295 CNS. The figures for the growth in the assay with SF-539 CNS, with UACC-257 melanoma and in the assay with M14 melanoma were 82.5%, 54.1% and 73.5%, respectively.

As to `Cc1c2cc[nH]c(=O)c2c(C)c2c1[nH]c1cc(OCCN3CCN(C)CC3)ccc12`, the growth is 2.69% (active) in the assay with DU-145 prostate; -58.8% (active) with MALME-3M melanoma; 4% (active) in the assay with MDA-MB-231 breast; -25% (active) in the assay on RXF 393 renal; 11.8% in the assay on SF-268 CNS; 3.16% (active) in the assay with SF-295 CNS. In addition, the growth with SF-539 CNS was -0.233% (active); in the assay on UACC-257 melanoma, -1.41% (active); with M14 melanoma, -37.1% (active).

In the case of `Cc1ccc(-c2nc3ccccn3c2/C=C2/C(=O)Nc3cc(Cl)ccc32)cc1`, the growth was 65.5% in the assay with DU-145 prostate; 76.1% with MALME-3M melanoma; 76% with MDA-MB-231 breast; 77.8% in the assay on RXF 393 renal; 63.3% with SF-268 CNS; 64.5% in the assay with SF-295 CNS. The growth is 79.7% with SF-539 CNS, 91.1% in the assay with UACC-257 melanoma and 80.4% with M14 melanoma.

In the case of `CCc1c2c(nc3ccc(OCc4ccc(B(O)O)cc4)cc13)-c1cc3c(c(=O)n1C2)COC(=O)[C@]3(O)CC`, the growth is 9.26% (active) in the assay on DU-145 prostate; -7.08% (active) with MALME-3M melanoma; 28.8% with MDA-MB-231 breast; -45.5% (active) in the assay on RXF 393 renal; 7.54% (active) in the assay on SF-268 CNS; 1.47% (active) with SF-295 CNS. Also, the growth with SF-539 CNS is -7.49% (active); in the assay on UACC-257 melanoma, -12.2% (active); in the assay with M14 melanoma, 1.07% (active).

Take `COc1ccc(C(=O)c2nc3ccccc3n2CC(=O)c2ccc(F)cc2)cc1`: the growth is 104% with DU-145 prostate; 68.6% in the assay on MALME-3M melanoma; 83% in the assay on MDA-MB-231 breast; 89.1% in the assay on RXF 393 renal; 100% in the assay on SF-268 CNS; 190% with SF-295 CNS. Moreover, the growth in the assay on SF-539 CNS is 101%; in the assay on UACC-257 melanoma it was 86%; in the assay with M14 melanoma, 82.8%.

Regarding `COCCCN1CC(O)=C(c2nc(-c3ccc(C)cc3)cs2)C1=N`, the growth is 102% in the assay on DU-145 prostate; 101% in the assay on MALME-3M melanoma; 96.1% in the assay on MDA-MB-231 breast; 94.3% with RXF 393 renal; 223% in the assay on SF-268 CNS; 123% in the assay with SF-295 CNS. In addition, the growth with SF-539 CNS is 96.9%; in the assay with UACC-257 melanoma it was 83.7%; in the assay with M14 melanoma, 100%.

In the case of `C[C@H]1[C@H]2[C@H]3CC[C@@H]4[C@@]5(C)CC[C@H](O)C(C)(C)[C@@H]5CC[C@@]4(C)[C@]3(C)CC[C@]23CO[C@]1(C)[C@@H](C(=O)/C=C\c1ccco1)C3`, the growth in the assay with DU-145 prostate was 102%; with MALME-3M melanoma, -11.3% (active); in the assay with MDA-MB-231 breast, 82.9%; in the assay on RXF 393 renal, 110%; in the assay on SF-268 CNS, 96.3%; in the assay with SF-295 CNS, 110%. Further, the growth with SF-539 CNS was 99.7%; in the assay with UACC-257 melanoma, -8.91% (active); with M14 melanoma, 34.4%.

Consider `N#Cc1c(-c2cccc([N+](=O)[O-])c2)nc(SCC(=O)c2ccc(Cl)cc2)[nH]c1=O`, for which the growth with DU-145 prostate is 105%; in the assay on MALME-3M melanoma, 99.9%; in the assay with MDA-MB-231 breast, 99.3%; in the assay with RXF 393 renal, 102%; in the assay on SF-268 CNS, 97.7%; with SF-295 CNS, 104%. In addition, the values for the growth with SF-539 CNS, in the assay with UACC-257 melanoma and with M14 melanoma were 100%, 105% and 100%, respectively.

For the compound `NS(=O)(=O)c1ccc(CCN2C(=O)C3C(C2=O)C2(Cl)C(Cl)=C(Cl)C3(Cl)C2(Cl)Cl)cc1` (configuration not stated), the growth with DU-145 prostate is 96.5%; with MALME-3M melanoma, 90.5%; in the assay on MDA-MB-231 breast, 92.9%; with RXF 393 renal, 109%; in the assay with SF-268 CNS, 102%; in the assay on SF-295 CNS, 94%. The growth in the assay on SF-539 CNS is 92.5%; with UACC-257 melanoma, 110%; with M14 melanoma, 94.5%.

With `Cn1cc(-c2nc(-c3c[nH]c4c(Cl)nccc34)cs2)c2cc(F)ccc21`, the growth is 97.4% in the assay on DU-145 prostate; 120% in the assay on MALME-3M melanoma; 100% with MDA-MB-231 breast; 106% in the assay with RXF 393 renal; 114% in the assay with SF-268 CNS; 105% in the assay on SF-295 CNS. Moreover, the growth in the assay on SF-539 CNS was 107%; with UACC-257 melanoma, 70.2%; with M14 melanoma, 99.9%.

With `O=C1NN(C(=O)c2ccccc2)C(c2ccc(Cl)c(Cl)c2)=C/C1=C\c1ccc([N+](=O)[O-])cc1`, the growth with DU-145 prostate was 108%; in the assay on MALME-3M melanoma it was 88.3%; with MDA-MB-231 breast, 80.4%; in the assay with RXF 393 renal it was 74.3%; in the assay with SF-268 CNS it was 74.8%; in the assay with SF-295 CNS it was 88.5%. The growth in the assay on SF-539 CNS was 90.5%; in the assay on UACC-257 melanoma, 96.5%; in the assay on M14 melanoma, 41.8%.

Take `Cc1cc2cc3ccc(N(C)C)cc3nc2cc1N`: the growth was -50.3% (active) with DU-145 prostate; -5.97% (active) in the assay on MALME-3M melanoma; -18.4% (active) with MDA-MB-231 breast; -38% (active) in the assay on RXF 393 renal; 0.225% (active) with SF-268 CNS; 2.71% (active) in the assay on SF-295 CNS. The growth is -4.96% (active) in the assay with SF-539 CNS, -1.21% (active) in the assay on UACC-257 melanoma and -13.4% (active) in the assay on M14 melanoma.

The record behind these values is PubChem BioAssay (NCI).
